High-throughput results from PubChem BioAssay.
Shown are actives, neighbours in structure and some others; about 3% of the full set was active somewhere.
PAFAH2 FP inh: inhibitors of human PAFAH2. recombinant PAFAH2, FP-rhodamine activity probe, fluorescence polarization. 340,000 compounds, 0.99% hits. inhibition, % at 3.39 µM. AID 492956;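 active = inhibition above the mean over all tested compounds plus 3 SD, cut at about 30% in these data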;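 also: inhibitors block probe labeling of enzyme so polarization drops; 0% = enzyme with DMSO and 100% = wells lacking PAFAH2 protein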
PAFAH1B2 inh: PAFAH1B2 (human) inhibition; P68402; recombinant PAFAH1B2, FP-rhodamine activity probe, fluorescence polarization; inhibition, % at 3.39 µM; 340,000 compounds, 1.2% hits; AID 492953;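 active = inhibition above the mean of all tested compounds plus 3 SD, cut at about 24% in these data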;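 also: 0% = enzyme with DMSO and 100% = wells lacking PAFAH1B2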
Target sequence (P68402 whole entry, looked up): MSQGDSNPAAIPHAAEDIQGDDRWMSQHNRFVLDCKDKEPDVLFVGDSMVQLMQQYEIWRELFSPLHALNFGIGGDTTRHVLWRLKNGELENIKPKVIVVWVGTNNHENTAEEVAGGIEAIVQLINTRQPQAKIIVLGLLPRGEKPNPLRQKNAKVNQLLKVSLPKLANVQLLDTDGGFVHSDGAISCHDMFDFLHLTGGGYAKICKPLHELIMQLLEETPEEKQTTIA
ATG4B inhibitor: ATG4B (human) cysteine protease inhibition; AID 504462; 340,000 compounds, 0.51% hits; inhibition, % at 8.33 µM; Q9Y4P1; ATG4B cleavage of LC3-PLA2, NBD-HPC fluorescence, 1 h; in the data active = inhibition above about 40%
DAGLB inhibitor: blocks human DAGLB lipase activity. Q8NCG7. HEK293T DAGLB membrane lysate, EnzChek fluorogenic substrate. inhibition, % at 5.17 µM. 340,000 compounds, 0.059% hits. AID 504411; in the data active = inhibition above about 34%;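 also: 0% = enzyme with vehicle and 100% = wells lacking enzyme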
pPAFAH inh: pPAFAH (human) enzyme inhibition; Q13093; 330,000 compounds, 1.5% hits; recombinant pPAFAH, FP-rhodamine probe fluorescence polarization; AID 463082; inhibition, % at 3.39 µM;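 active = inhibition above the mean inhibition across the screen plus 3 SD, cut at about 25% in these data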;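 also: inhibitors block binding of the rhodamine activity-based probe so polarization drops; 0% = enzyme with DMSO and 100% = wells lacking pPAFAH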
PAFAH1B3 FP inh: PAFAH1B3 (human) inhibition; Q15102; recombinant PAFAH1B3, FP-rhodamine probe, fluorescence polarization; inhibition, % at 3.39 µM; 340,000 compounds, 0.28% hits; AID 492972;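 active = inhibition above the screen-wide average of all tested compounds plus 3 SD, cut at about 25% in these data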;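 also: 0% = enzyme with DMSO only and 100% = wells lacking PAFAH1B3 protein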
Target sequence (Q15102 whole entry, looked up): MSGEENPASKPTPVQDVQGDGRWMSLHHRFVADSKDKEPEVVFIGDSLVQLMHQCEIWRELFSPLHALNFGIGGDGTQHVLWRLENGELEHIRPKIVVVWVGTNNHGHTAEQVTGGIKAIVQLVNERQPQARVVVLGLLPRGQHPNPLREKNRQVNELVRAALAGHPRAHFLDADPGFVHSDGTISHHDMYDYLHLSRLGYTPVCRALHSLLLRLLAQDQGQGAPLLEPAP
Starred values were filed as active, the others as inactive; / = no result shown.

SMILES	PAFAH2 FP inh	PAFAH1B2 inh	ATG4B inhibitor	DAGLB inhibitor	pPAFAH inh	PAFAH1B3 FP inh
CC(C)(C)[C@H]1COC(=O)[C@@H](Cc2ccc(F)cc2)C/C=C\C[C@@H](CC(=O)N[C@@H](CO)Cc2ccccc2)C(=O)N1	0	34*	-3	-4	0	-2
Cc1cnc(C(=O)OC(C)C(=O)NCc2ccccc2)cn1 (stereo not drawn)	4	6	0	-2	12	2
COc1ccc(/C=C(\NC(=O)c2ccc(Cl)cc2)C(=O)NCC2CCCO2)cc1OC (stereo not drawn)	4	15	-4	-1	0	6
CC(C)c1ccc(NC2CCCN(C(=O)c3cscn3)C2)cc1 (stereo not drawn)	4	5	7	2	/	-8
COc1cccc(CNc2ncnc3ccc(-c4c(C)noc4C)cc23)c1	-6	2	-1	-1	3	8
CSc1nc2ccc(NS(=O)(=O)c3ccc(CNC(C)=O)cc3)cc2s1	-2	-3	-6	-1	32*	0
NC(=S)NNC(=O)c1cccc(Cl)c1	5	-6	-2	3	9	15
CC(C)(C)Cc1nnc(NS(=O)(=O)c2ccc(F)cc2)s1	4	31*	-12	5	9	9
CC1C(=O)N(Cc2cn(CCC3OCCO3)nn2)CCS(=O)(=O)N1Cc1ccc(-c2ccc(F)nc2)cc1 (stereo not drawn)	/	/	/	-2	/	/
CCOC(=O)C1CCCN(C(=O)c2ccc(Cn3c(=S)[nH]c4cc(C(=O)OC)ccc4c3=O)cc2)C1 (stereo not drawn)	-2	0	-5	1	2	1
COc1ccccc1NC(=S)NCCc1ccc(Cl)cc1	-3	34*	-1	-2	1	5
O=C(CN1CCCC(O)C1)N1c2ccccc2Sc2ccc(C(F)(F)F)cc21 (stereo not drawn)	0	6	-4	-1	7	-4
O=P(CCc1ccccc1)(c1ccccc1)c1ccccc1	0	2	-6	2	/	3
COc1ccc(NS(=O)(=O)c2cccc(C(=O)N3CCCC(C)C3)c2)cc1 (stereo not drawn)	4	4	-7	2	25*	4
CCCCCN(C(=O)CCC(=O)OCC(=O)N1CCCCC1C)c1c(N)n(CCCC)c(=O)[nH]c1=O (stereo not drawn)	-1	1	-1	1	3	8
O=C(Nc1cccc(-c2csc(Nc3ccccc3)n2)c1)c1cc([N+](=O)[O-])cc(C(F)(F)F)c1	-14	28*	-5	-7	30*	27*
CC1CCN(S(=O)(=O)c2ccc(NC(=O)c3ccco3)cc2)CC1	-11	27*	6	1	-5	9
COc1cccc(C(=O)N(Cc2nc(-c3ccc(C)cc3)no2)C(C)C)c1	-3	2	-1	-7	0	-9
O=C1/C(=C/c2ccc(F)cc2)SC(=S)N1Nc1ncc(C(F)(F)F)cc1Cl	2	-4	-1	-2	9	-6
O=C(O/N=C(\c1ccccc1)c1ccncc1)c1ccccc1F	53*	33*	8	-7	9	4
CN(Cc1ccccc1)C(=O)COc1cc(=O)n(C)c2ccccc12	-9	9	-3	-3	32*	-9
Cc1nc2ccccn2c1-c1ccnn1S(=O)(=O)c1ccc(F)cc1	12	31*	-14	0	3	-3
CSC1=NSC2=NC(=O)/C(=C/c3coc4ccc(O)cc4c3=O)C(=N)N12	12	18	15	-46	29*	11
Cc1ccc(C2(c3noc(CN4CCC(C(=O)N5CCOCC5)CC4)n3)CCCC2)cc1	-2	27*	-5	3	8	3
Cc1cc(Cl)ccc1NC(=O)COC(=O)CCNS(=O)(=O)c1ccccc1	3	4	-7	-1	34*	-1
SMILES	PAFAH2 FP inh	PAFAH1B2 inh	ATG4B inhibitor	DAGLB inhibitor	pPAFAH inh	PAFAH1B3 FP inh
O=C(Nc1cccc(S(=O)(=O)N2CCOCC2)c1)c1c2c(nc3ccccc13)CCC2	-4	-1	-3	2	27*	2
CC(C)c1ccc(C(C)NCCS(=O)(=O)c2ccc(Cl)cc2)cc1 (stereo not drawn)	5	34*	1	-2	1	6
Cc1nnc(SCC(=O)Nc2nc(-c3ccc(F)cc3)cs2)[nH]c1=O	2	30*	-1	5	6	5
CCOc1ncccc1C(=O)OCC(=O)Nc1cc(C(C)(C)C)ccc1OC	6	6	-3	-10	28*	3
Cc1ccc(NC(=O)c2nc(S(=O)(=O)Cc3ccccc3C)ncc2Cl)cc1C	0	-3	4	4	-2	-7
N/C(Cc1nc(-c2ccc(Cl)cc2)cs1)=N/O	4	6	-3	3	2	3
Nc1c(C(=O)NCc2ccco2)sc2nc3c(cc12)C(=O)CCC3	1	2	4	2	28*	-7
Nc1ncc(Br)cc1S(=O)(=O)NCCC(=O)NCCc1ccc(Cl)cc1	2	26*	-12	4	5	2
CCCCC(CC)c1nnc(NC(=O)c2cccs2)s1 (stereo not drawn)	7	27*	0	1	/	15
O=C(Nc1ccccc1Cl)c1cc(S(=O)(=O)N2CCCCC2)ccc1N1CCOCC1	-2	6	-4	-4	-2	4
Cc1ccc(C(=O)OCC(=O)c2ccc(CC(=O)N3CCOCC3)s2)cc1C	11	2	1	0	27*	3
CCOc1ccc(CNc2ccc(N3CCCC3)cc2)cc1	1	4	13	10	33*	6
CC(=O)N1CCCN(Cc2cn(-c3cc(C)ccc3C)nc2-c2ccccc2)CC1	-3	-2	2	0	9	5
O=C(N/C(=C/C=C/c1ccccc1)C(=O)N1CCOCC1)c1ccccc1Br	1	6	-11	2	2	15
C=CCNC(=O)c1onc(CSc2ccccc2)c1C(=O)NCC=C	-1	-1	-2	-4	-1	20
Cc1cc(-c2csc(N)n2)c(C)n1C	6	7	10	5	16	6
C=CCN1C(=O)C(Cc2ccc(OC)cc2)S/C1=N/N=C/c1ccco1 (stereo not drawn)	-4	0	4	-9	28*	0
O=S(=O)(Nc1cccc(-c2ccc(N3CCCCCC3)nn2)c1)c1cccc(F)c1	5	7	3	1	27*	-3
COc1ccc(CCNC(=O)CC(C)(C)CC2=NS(=O)(=O)c3ccccc3N2)cc1OC	-1	-4	-1	0	3	5
